Measured values taken from the antibiotic and cytotoxicity screens of Wong et al. (2023).
Screen size: about 39,000 compounds; about 3,300 (8.5%) were called active. This is one part of a sample in which actives are shown more often than they occur.

What follows are molecules tested on HepG2 (assay: cytotoxicity call (relative viability < 0.9)). Conditions: 10 µM.
With CO[C@H]1CN(C)C(=O)c2cc(NS(=O)(=O)c3cn(C)cn3)ccc2OC[C@@H](C)N(CC2CC2)C[C@@H]1C the cytotoxicity call was “inactive”.
CC(C)NC(=O)N(C)C[C@@H]1Oc2ccc(NS(=O)(=O)c3ccc(Cl)cc3)cc2C(=O)N([C@@H](C)CO)C[C@H]1C was tested, and the cytotoxicity call was “inactive”.
Cc1ccc(S(=O)(=O)N(C)C[C@@H]2Oc3ccc(NC(=O)Nc4ccc(C(F)(F)F)cc4)cc3CC(=O)N([C@H](C)CO)C[C@H]2C)cc1 was tested, and the cytotoxicity call was “inactive”.
For COc1ccc(S(=O)(=O)Nc2cccc3c2O[C@H](CN(C)Cc2ccc(-c4ccccc4)cc2)[C@H](C)CN([C@H](C)CO)C3=O)cc1, the cytotoxicity call was “inactive”.
In the case of Cc1ccc(S(=O)(=O)Nc2ccc3c(c2)C(=O)N([C@@H](C)CO)C[C@@H](C)[C@@H](CN(C)S(C)(=O)=O)O3)cc1, the cytotoxicity call is reported as “inactive”.
With O=C(C[C@@H]1C[C@@H]2c3cc(NC(=O)C4CCOCC4)ccc3O[C@@H]2[C@@H](CO)O1)NCc1cc(F)ccc1F the cytotoxicity call was “inactive”.
For Cc1ccc(S[C@]2(C(=O)NCc3ccccc3)CC(=O)N(Cc3ccccc3C(F)(F)F)[C@@H]2c2ccc(CO)cc2I)cc1, the cytotoxicity call was “inactive”.
C[C@@H]1CN([C@@H](C)CO)C(=O)c2cc(NC(=O)CCN3CCOCC3)ccc2O[C@H]1CN(C)S(C)(=O)=O was tested, and the cytotoxicity call was “inactive”.
For C[C@@H]1CCCCO[C@@H](CN(C)CC2CCCCC2)[C@@H](C)CN([C@H](C)CO)C(=O)c2cc(NC(=O)Nc3ccc(C(F)(F)F)cc3)ccc2O1, the cytotoxicity call was “active”.
With C[C@H]1CCCCO[C@@H](CN(C)C(=O)c2ccccc2)[C@@H](C)CN([C@@H](C)CO)C(=O)c2cc(NC(=O)NC3CCCCC3)ccc2O1 the cytotoxicity call was “inactive”.
C[C@H](CO)N1C[C@H](C)[C@@H](CN(C)Cc2ccc3c(c2)OCO3)Oc2ccc(NC(=O)Nc3cccc4ccccc34)cc2CC1=O was tested, and the cytotoxicity call was “inactive”.
COc1ccc(S(=O)(=O)Nc2ccc3c(c2)CC(=O)N([C@H](C)CO)C[C@@H](C)[C@H](CN(C)S(=O)(=O)c2ccccc2)O3)cc1 was tested, and the cytotoxicity call was “inactive”.
COc1ccc(NC(=O)Nc2ccc3c(c2)C(=O)N([C@H](C)CO)C[C@@H](C)[C@H](CN(C)CC2CCCCC2)OCCCC[C@@H](C)O3)cc1 was tested, and the cytotoxicity call was “active”.
For COc1ccc2c3c(n(c2c1)C)[C@H](CO)N(C[C@]13CCN(CC1)C(=O)CN1CCOCC1)C(=O)Nc1ccc(cc1)F, the cytotoxicity call was “inactive”.
For COc1ccc(C#Cc2ccc3c(c2)O[C@H](CN(C)C(=O)CN2CCOCC2)[C@@H](C)CN([C@H](C)CO)S3(=O)=O)cc1, the cytotoxicity call was “inactive”.
C[C@H]1CN([C@@H](C)CO)C(=O)Cc2cc(NC(=O)Nc3ccc(C(F)(F)F)cc3)ccc2O[C@@H]1CN(C)Cc1ccc(C(F)(F)F)cc1 was tested, and the cytotoxicity call was “inactive”.
COc1ccc(NC(=O)Nc2ccc3c(c2)C(=O)N([C@@H](C)CO)C[C@@H](C)[C@@H](CN(C)C(=O)Nc2cccc4ccccc24)OCCCC[C@H](C)O3)cc1 was tested, and the cytotoxicity call was “inactive”.
With Cc1ccc(S(=O)(=O)N(C)C[C@@H]2Oc3ccc(NC(=O)Nc4ccc(C(F)(F)F)cc4)cc3C(=O)N([C@@H](C)CO)C[C@H]2C)cc1 the cytotoxicity call was “active”.
With C[C@H]1CCCCO[C@@H](CN(C)C(=O)CCC(F)(F)F)[C@@H](C)CN([C@@H](C)CO)C(=O)c2cc(NS(=O)(=O)c3ccccc3)ccc2O1 the cytotoxicity call was “inactive”.
In the case of C[C@H](CO)N1C[C@H](C)[C@@H](CN(C)C(=O)NC2CCCCC2)OCCCC[C@H](C)Oc2ccc(NS(=O)(=O)c3ccccc3)cc2C1=O, the cytotoxicity call is reported as “inactive”.
In the case of CC(=O)C1CCC2C3CC=C4CC(OC(=O)CCC(=O)O)CCC4(C)C3CCC12C (stereo unspecified), the cytotoxicity call is reported as “inactive”.
Cc1noc(C)c1S(=O)(=O)Nc1ccc2c(c1)CC(=O)N([C@@H](C)CO)C[C@@H](C)[C@@H](CN(C)C(=O)Nc1ccc3c(c1)OCO3)O2 was tested, and the cytotoxicity call was “inactive”.
In the case of COc1ccc(S(=O)(=O)Nc2ccc3c(c2)CC(=O)N([C@H](C)CO)C[C@H](C)[C@H](CN(C)Cc2ccc(-c4ccccc4)cc2)O3)cc1, the cytotoxicity call is reported as “active”.
C[C@@H]1CCCCO[C@@H](CN(C)S(=O)(=O)c2cccs2)[C@@H](C)CN([C@H](C)CO)C(=O)c2cc(NC(=O)Nc3ccc(C(F)(F)F)cc3)ccc2O1 was tested, and the cytotoxicity call was “inactive”.
For Nc1nc(=O)c2nc(CNc3ccc(C(=O)N[C@@H](CCC(=O)O)C(=O)O)cc3)cnc2[nH]1, the cytotoxicity call was “inactive”.
CC(C)NC(=O)Nc1ccc2c(c1)C(=O)N([C@H](C)CO)C[C@H](C)[C@H](CN(C)Cc1ccc(C(=O)Nc3ccccc3N)cc1)OCCCC[C@@H](C)O2 was tested, and the cytotoxicity call was “inactive”.
O=C(N[C@H]1C=C[C@@H](CC(=O)N2CCOCC2)O[C@@H]1CO)c1ccccn1 was tested, and the cytotoxicity call was “inactive”.
In the case of C[C@@H]1CCCCO[C@@H](CN(C)Cc2ccc(C(F)(F)F)cc2)[C@H](C)CN([C@@H](C)CO)C(=O)c2cc(NC(=O)CCCN(C)C)ccc2O1, the cytotoxicity call is reported as “inactive”.
COc1ccc(S(=O)(=O)N(C)C[C@@H]2Oc3ccc(NS(=O)(=O)c4ccc(F)cc4)cc3C(=O)N([C@H](C)CO)C[C@@H]2C)cc1 was tested, and the cytotoxicity call was “inactive”.
COc1ccc2c3c(n(c2c1)C)[C@@H](CO)N(CC1CCCC1)C[C@]13CCN(CC1)C(=O)Nc1ccccc1 was tested, and the cytotoxicity call was “active”.
COc1ccc2ccccc2c1-c1c(OC)ccc2ccccc12 was tested, and the cytotoxicity call was “inactive”.
With C[C@@H]1CN([C@H](C)CO)C(=O)Cc2cc(NC(=O)CCCCCC(=O)Nc3ccccc3N)ccc2O[C@@H]1CN(C)Cc1ccc(-c2ccccc2)cc1 the cytotoxicity call was “active”.
COc1ccc2c3c([nH]c2c1)[C@H](CO)N(C[C@]13CN(Cc2ccccc2F)C1)S(=O)(=O)c1cn(cn1)C was tested, and the cytotoxicity call was “inactive”.
With COc1ccc(S(=O)(=O)Nc2ccc3c(c2)C(=O)N([C@H](C)CO)C[C@H](C)[C@@H](CN(C)C(=O)Nc2ccc4c(c2)OCO4)OCCCC[C@@H](C)O3)cc1 the cytotoxicity call was “inactive”.
For COc1ccc(CCNC(=O)[C@@H]2c3ccccc3C(=O)N(Cc3ccccc3OC)[C@H]2c2ccc(CO)cc2)cc1, the cytotoxicity call was “inactive”.
C[C@@H]1CN([C@H](C)CO)C(=O)Cc2cc(NC(=O)Nc3ccc4c(c3)OCO4)ccc2O[C@H]1CN(C)S(=O)(=O)c1cn(C)cn1 was tested, and the cytotoxicity call was “inactive”.
For COc1ccc(NC(=O)N(C)C[C@@H]2OCCCC[C@@H](C)Oc3ccc(NC(=O)Nc4ccc5c(c4)OCO5)cc3C(=O)N([C@H](C)CO)C[C@H]2C)cc1, the cytotoxicity call was “inactive”.
In the case of COc1ccc(NC(=O)Nc2ccc3c(c2)CC(=O)N([C@H](C)CO)C[C@@H](C)[C@H](CN(C)Cc2ccc(-c4ccccc4)cc2)O3)cc1, the cytotoxicity call is reported as “inactive”.
With C[C@@H]1CN([C@H](C)CO)C(=O)Cc2cc(NS(=O)(=O)c3cn(C)cn3)ccc2O[C@@H]1CN(C)CC1CCCCC1 the cytotoxicity call was “inactive”.
In the case of Nc1ncccc1O, the cytotoxicity call is reported as “inactive”.
C[C@H](CO)N1C[C@H](C)[C@H](CN(C)C(=O)Nc2ccc(F)cc2)OCCCC[C@H](C)Oc2ccc(NC(=O)C3CCCCC3)cc2C1=O was tested, and the cytotoxicity call was “inactive”.
C[C@H](CO)N1C[C@H](C)[C@H](CN(C)Cc2ccc(Cl)c(Cl)c2)Oc2c(NC(=O)Nc3ccc4c(c3)OCO4)cccc2C1=O was tested, and the cytotoxicity call was “inactive”.
For C[C@@H]1CCCCO[C@H](CN(C)C(=O)Nc2ccccc2)[C@H](C)CN([C@@H](C)CO)C(=O)c2cc(NS(=O)(=O)c3ccc(F)cc3)ccc2O1, the cytotoxicity call was “inactive”.
With CCC(C)C1OC2(C=CC1C)CC1CC(CC=C(C)C(OC3CC(OC)C(OC4CC(OC)C(NC(C)=O)C(C)O4)C(C)O3)C(C)C=CC=C3COC4C(O)C(C)=CC(C(=O)O1)C34O)O2 (stereo unspecified) the cytotoxicity call was “inactive”.
For S=C1NCNCN1, the cytotoxicity call was “inactive”.
In the case of C[C@@H]1CN([C@@H](C)CO)C(=O)c2cccc(NC(=O)Nc3cccc4ccccc34)c2O[C@H]1CN(C)C(=O)Nc1ccccc1, the cytotoxicity call is reported as “active”.
C[C@@H]1CN([C@H](C)CO)C(=O)c2cc(C#CCc3ccccc3)cnc2O[C@H]1CN(C)C(=O)Cc1cccnc1 was tested, and the cytotoxicity call was “inactive”.
For C[C@@H]1CN([C@@H](C)CO)C(=O)Cc2cc(NC(=O)Nc3cccc4ccccc34)ccc2O[C@H]1CN(C)Cc1ccc2c(c1)OCO2, the cytotoxicity call was “active”.
In the case of Cc1noc(C)c1NC(=O)Nc1ccc2c(c1)C(=O)N([C@H](C)CO)C[C@@H](C)[C@H](CN(C)Cc1ccc(Cl)c(Cl)c1)OCCCC[C@@H](C)O2, the cytotoxicity call is reported as “inactive”.
For O=C(/C=C/c1ccc(O)c(O)c1)O[C@@H]1C[C@](O)(C(=O)O)C[C@@H](O)[C@H]1O, the cytotoxicity call was “inactive”.
C[C@H](CO)N1C[C@H](C)[C@H](CN(C)Cc2ccccc2F)Oc2cc(C#CC3CC3)ccc2S1(=O)=O was tested, and the cytotoxicity call was “inactive”.
In the case of CCCNC(=O)N[C@H]1C=C[C@H](CC(=O)N2CCN(C)CC2)O[C@H]1CO, the cytotoxicity call is reported as “inactive”.
With Cc1noc(C)c1NC(=O)N[C@@H]1C=C[C@H](CC(=O)NCCCN(C)C)O[C@@H]1CO the cytotoxicity call was “inactive”.
With C[C@@H]1CN([C@H](C)CO)C(=O)Cc2cc(NC(=O)Nc3cccc4ccccc34)ccc2O[C@@H]1CN(C)Cc1ccc(C(F)(F)F)cc1 the cytotoxicity call was “active”.
For Cl.Cl.Fc1ccc(C(c2ccc(F)cc2)N2CCN(CC=Cc3ccccc3)CC2)cc1, the cytotoxicity call was “inactive”.
With COc1ccc(NC(=O)[C@@H]2[C@H](c3ccc(C)cc3)CC(=O)N2C(=O)OCc2ccccc2)c2ncccc12 the cytotoxicity call was “inactive”.
With C[C@H]1CN([C@@H](C)CO)C(=O)Cc2cc(NC(=O)CCN3CCOCC3)ccc2O[C@@H]1CN(C)S(=O)(=O)c1cccs1 the cytotoxicity call was “inactive”.
With C[C@@H]1CCCCO[C@@H](CN(C)Cc2ccc3c(c2)OCO3)[C@H](C)CN([C@H](C)CO)C(=O)c2cc(NC(=O)Nc3ccc(F)cc3)ccc2O1 the cytotoxicity call was “active”.
With CC(C)COCC(CN(Cc1ccccc1)c1ccccc1)N1CCCC1.Cl (stereo unspecified) the cytotoxicity call was “active”.
For Cc1ccc(S(=O)(=O)N2C[C@H](O)COC[C@@H]3O[C@@H](CC(=O)N[C@@H]4CCN(Cc5ccccc5)C4)CC[C@H]32)cc1, the cytotoxicity call was “inactive”.
For Cc1ccc(S(=O)(=O)N(C)C[C@@H]2OCCCC[C@@H](C)Oc3ccc(NC(=O)Nc4ccc(C(F)(F)F)cc4)cc3C(=O)N([C@H](C)CO)C[C@H]2C)cc1, the cytotoxicity call was “inactive”.
With C[C@@H]1CCCCO[C@@H](CN(C)C(=O)Nc2ccc3c(c2)OCO3)[C@@H](C)CN([C@H](C)CO)C(=O)c2cc(NC(=O)Nc3ccccc3)ccc2O1 the cytotoxicity call was “inactive”.
